# Records with an inconclusive call do not appear. Active and inactive are the calls of the source. Rule for the calls: active = hit-call score of the fitted dose curve at least 0.9, where 1 is the maximum; inconclusive = response in the unintended direction; inactive = score below 0.9.
# Target: Peroxisome proliferator-activated receptor gamma (Homo sapiens) (UniProt P37231)
# Assay: NVS_NR_hPPARg: NovaScreen (NVS) Nuclear Receptor Binding Assay for human Peroxisome Proliferator-activated Receptor gamma (PPARg) (AID 2283370)
# How it was run: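 Chemicals were tested first in duplicate at 25 uM, then in concentration series if active. Binding to cell-free PPARg protein was measured by fluorescence polarization after 2 h, with loss of signal scored against DMSO.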
# Sequence of Peroxisome proliferator-activated receptor gamma (Homo sapiens) (P37231 whole entry, looked up): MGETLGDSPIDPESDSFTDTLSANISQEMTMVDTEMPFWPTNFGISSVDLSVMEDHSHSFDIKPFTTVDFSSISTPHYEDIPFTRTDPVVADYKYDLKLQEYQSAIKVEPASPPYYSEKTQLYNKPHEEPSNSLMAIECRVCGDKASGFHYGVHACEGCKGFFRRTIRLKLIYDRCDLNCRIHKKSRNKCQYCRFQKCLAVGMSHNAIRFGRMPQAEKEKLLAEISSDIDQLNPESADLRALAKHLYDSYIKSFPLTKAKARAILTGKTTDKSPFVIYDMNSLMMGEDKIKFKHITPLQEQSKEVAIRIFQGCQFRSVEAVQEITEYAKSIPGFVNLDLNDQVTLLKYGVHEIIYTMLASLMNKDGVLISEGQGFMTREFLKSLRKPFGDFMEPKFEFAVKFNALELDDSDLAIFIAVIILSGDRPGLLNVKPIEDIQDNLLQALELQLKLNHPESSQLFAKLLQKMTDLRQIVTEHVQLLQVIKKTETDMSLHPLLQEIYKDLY
row,SMILES,outcome
1,COCC(C)N(C(=O)CCl)c1c(C)csc1C (stereo not given),inactive
2,CCCC(=NOCC)C1=C(O)CC(CC(C)SCC)CC1=O (stereo not given),inactive
3,O=C1C2CC=CCC2C(=O)N1SC(Cl)(Cl)Cl (stereo not given),inactive
4,Nc1c(Cl)c(F)nc(OCC(=O)O)c1Cl,inactive
5,COCC(=O)N(c1c(C)cccc1C)C(C)C(=O)OC (stereo not given),inactive
6,CCSC(=O)N1CCCCCC1,inactive
7,CC(C)NC(=O)N1CC(=O)N(c2cc(Cl)cc(Cl)c2)C1=O,inactive

# Target: Agonist Androgen Response Element (ARE), AR (gene 367) (UniProt P10275)
# Sequence (P10275 whole entry, looked up): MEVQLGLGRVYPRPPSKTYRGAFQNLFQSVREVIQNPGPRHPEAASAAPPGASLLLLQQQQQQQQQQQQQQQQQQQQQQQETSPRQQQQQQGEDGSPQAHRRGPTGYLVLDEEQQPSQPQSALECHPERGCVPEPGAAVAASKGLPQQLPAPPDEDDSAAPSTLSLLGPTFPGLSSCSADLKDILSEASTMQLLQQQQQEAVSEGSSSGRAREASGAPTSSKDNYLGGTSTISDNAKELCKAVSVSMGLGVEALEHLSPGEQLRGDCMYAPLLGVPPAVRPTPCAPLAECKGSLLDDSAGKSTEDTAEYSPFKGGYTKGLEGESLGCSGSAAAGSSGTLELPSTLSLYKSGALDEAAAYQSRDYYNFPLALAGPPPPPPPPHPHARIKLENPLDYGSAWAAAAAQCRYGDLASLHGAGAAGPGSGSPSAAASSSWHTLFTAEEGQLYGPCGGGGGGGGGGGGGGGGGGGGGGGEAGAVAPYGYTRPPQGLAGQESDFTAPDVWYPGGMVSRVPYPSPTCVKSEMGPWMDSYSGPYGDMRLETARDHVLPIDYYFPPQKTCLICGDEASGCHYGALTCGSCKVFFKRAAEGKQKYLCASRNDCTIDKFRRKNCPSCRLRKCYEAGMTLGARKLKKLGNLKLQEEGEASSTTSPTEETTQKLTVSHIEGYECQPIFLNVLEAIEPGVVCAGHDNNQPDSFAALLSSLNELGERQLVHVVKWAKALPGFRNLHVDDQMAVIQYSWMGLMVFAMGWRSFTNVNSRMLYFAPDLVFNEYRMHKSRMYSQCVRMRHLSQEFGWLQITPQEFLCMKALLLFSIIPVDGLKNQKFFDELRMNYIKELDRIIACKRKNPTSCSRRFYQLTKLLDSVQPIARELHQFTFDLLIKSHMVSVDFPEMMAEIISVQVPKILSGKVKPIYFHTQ
# Assay: OT_AR_ARELUC_AG_1440: Odyssey Thera (OT) 24-hour CHO-K1 Luciferase Assay for Agonist Androgen Response Element (ARE) (AID 2283379)
# How it was run: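 Seed CHO-K1 cells; dose compounds for 24 h; add D-luciferin plus ATP in PBS; read luminescence. Signal increase relative to vehicle defines agonist activity, with at least 3 replicate wells per sample.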
row,SMILES,outcome
1,COC(=O)N(C(=O)N1CO[C@@]2(C(=O)OC)Cc3cc(Cl)ccc3C2=N1)c1ccc(OC(F)(F)F)cc1,inactive
2,COc1ccc(-c2ccccc2)cc1NNC(=O)OC(C)C,inactive
3,COC(=O)c1c(C(F)F)nc(C(F)(F)F)c(C2=NCCS2)c1CC(C)C,inactive
4,Clc1cccc(C(Cl)(Cl)Cl)n1,inactive
5,Nc1c(Cl)c(F)nc(OCC(=O)O)c1Cl,inactive
6,COCc1cnc(C2=NC(C)(C(C)C)C(=O)N2)c(C(=O)O)c1 (stereo not given),inactive

# Target: Estrogen receptor beta (Homo sapiens) (UniProt Q92731)
# Sequence (Q92731 whole entry, looked up, the tested form may be a part): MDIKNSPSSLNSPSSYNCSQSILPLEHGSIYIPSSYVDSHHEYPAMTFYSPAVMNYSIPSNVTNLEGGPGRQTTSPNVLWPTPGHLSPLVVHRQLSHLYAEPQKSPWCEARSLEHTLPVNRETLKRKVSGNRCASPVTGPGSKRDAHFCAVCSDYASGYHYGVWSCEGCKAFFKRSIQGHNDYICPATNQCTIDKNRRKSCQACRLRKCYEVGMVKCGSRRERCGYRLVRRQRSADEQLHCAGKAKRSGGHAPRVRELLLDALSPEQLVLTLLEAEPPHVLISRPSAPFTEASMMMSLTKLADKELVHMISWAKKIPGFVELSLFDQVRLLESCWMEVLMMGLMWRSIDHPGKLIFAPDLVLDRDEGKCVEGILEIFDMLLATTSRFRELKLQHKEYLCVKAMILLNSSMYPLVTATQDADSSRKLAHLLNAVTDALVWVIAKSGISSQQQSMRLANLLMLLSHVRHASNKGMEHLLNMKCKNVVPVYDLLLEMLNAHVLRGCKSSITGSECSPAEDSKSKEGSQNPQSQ
# Assay: OT_ER_ERbERb_1440: Odyssey Thera (OT) 24-hour HEK293T Protein-Complementation Assay for Estrogen Receptor-beta/-beta Homodimer (AID 2283380);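 note: fluorescence gain from ER beta LBD homodimer complementation read by laser scanning cytometry; scored as signal increase over DMSO baseline for both agonists and antagonists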
# How it was run: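 HEK293T cells stably expressing human ER-beta LBD (aa 310-547) PCA homodimer pair, dosed 24 h; formaldehyde-fixed, Draq5-stained. Readout: increase in nuclear (agonist) or nuclear plus cytoplasmic (antagonist) fluorescence intensity versus DMSO, gain-of-signal fitting.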
SMILES,outcome,AC50
COC(=O)N(C(=O)N1CO[C@@]2(C(=O)OC)Cc3cc(Cl)ccc3C2=N1)c1ccc(OC(F)(F)F)cc1,inactive,–
CS(=O)(=O)c1ccc(C(=O)C2C(=O)CCCC2=O)c([N+](=O)[O-])c1,inactive,–
COc1cc(OC)nc(NC(=O)NS(=O)(=O)c2ncccc2OCC(F)(F)F)n1,inactive,–
Cc1ccc(N=CN(C)C=Nc2ccc(C)cc2C)c(C)c1,inactive,–
COC(=O)NC(=S)Nc1ccccc1NC(=S)NC(=O)OC,inactive,–
CCCC(=NOCC)C1=C(O)CC(CC(C)SCC)CC1=O (stereo not given),inactive,–
COC(=O)NS(=O)(=O)c1ccc(N)cc1,inactive,–
Cc1nc(N(C)C)nc(OC(=O)N(C)C)c1C,inactive,–
CS(=O)(=O)c1cc(C(F)(F)F)ccc1C(=O)c1cnoc1C1CC1,inactive,–
CN/C(=N\[N+](=O)[O-])NCc1cnc(Cl)s1,inactive,–
COc1cc(Cl)c(OC)cc1Cl,inactive,–
CNC(=O)N(C)c1nnc(C(C)(C)C)s1,inactive,–
COc1ccc(-c2ccccc2)cc1NNC(=O)OC(C)C,inactive,–
CCC(C)n1c(=O)[nH]c(C)c(Br)c1=O (stereo not given),inactive,–
C=CCOC(=O)C(C)(C)OC(=O)c1cc(-n2c(=O)cc(C(F)(F)F)n(C)c2=O)ccc1Cl,inactive,–
O=C1C2CC=CCC2C(=O)N1SC(Cl)(Cl)Cl (stereo not given),inactive,–

SMILES,outcome,AC50
COC(=O)c1c(C(F)F)nc(C(F)(F)F)c(C2=NCCS2)c1CC(C)C,–,43.7 µM (active)
Clc1cccc(C(Cl)(Cl)Cl)n1,inactive,–
Nc1c(Cl)c(F)nc(OCC(=O)O)c1Cl,inactive,–
COCC(=O)N(c1c(C)cccc1C)C(C)C(=O)OC (stereo not given),inactive,–
CC(C)Nc1nc(Cl)nc(NC(C)C)n1,inactive,–
CC(C)N1C(=O)N(c2ccccc2)CSC1=NC(C)(C)C,–,27.7 µM (active)
COP(=O)(OC)O/C(C)=C/C(=O)N(C)C,inactive,–
O=C(O)c1c(Cl)ccc2cc(Cl)cnc12,inactive,–
O=c1n(Cl)c(=O)n(Cl)c(=O)n1Cl,inactive,–
C=C(C)CN(CC)c1c([N+](=O)[O-])cc(C(F)(F)F)cc1[N+](=O)[O-],inactive,–
CCSC(=O)N1CCCCCC1,inactive,–
Nc1cnn(-c2ccccc2)c(=O)c1Cl,inactive,–
COCc1cnc(C2=NC(C)(C(C)C)C(=O)N2)c(C(=O)O)c1 (stereo not given),inactive,–
O=C(Nc1ccccc1-c1ccc(Cl)cc1)c1cccnc1Cl,inactive,–
CCOc1nc(C(Cl)(Cl)Cl)ns1,inactive,–
CCOc1nc(F)cc2nc(S(=O)(=O)Nc3c(Cl)cccc3Cl)nn12,inactive,–

# Reference: PubChem BioAssay (EPA / NIEHS)
